# Measured values published in ChEMBL document CHEMBL5606460, “ASAP - DENV-2 NS2B-NS3 protease fluorescence single point” (2024).
# Out of some 2,000 compounds screened, about 110 (5.5%) showed an effect of 50% or more. Only a selection was taken, and strong results are over-represented in it overall.
# Target: Genome polyprotein (dengue virus type 2) (UniProt P29990)
# [1] = Thailand/16681/1984, Concentration 25.0 uM, Number of replicates 1.0
compound,measurement,setting,value
Cc1cnccc1NC(=O)c1cccc(C(F)(F)F)n1,inhibition,"Thailand/16681/1984, Concentration 49.5 uM, Number of replicates 2.0, Standard deviation 0.6191824281934856 %",0.024%
same,inhibition,"Thailand/16681/1984, Concentration 99.01 uM, Number of replicates 2.0, Standard deviation 1.7542746720133946 %",-0.908%
same,inhibition,"Thailand/16681/1984, Concentration 198.0 uM, Number of replicates 2.0, Standard deviation 1.379232208237382 %",-0.988%
N#Cc1cccc(NC(=O)c2cccc(OCc3c(Cl)cccc3Cl)c2)c1,inhibition,"Thailand/16681/1984, Concentration 49.5 uM, Number of replicates 2.0, Standard deviation 0.9750482899240065 %",1.9%
same,inhibition,"Thailand/16681/1984, Concentration 99.01 uM, Number of replicates 2.0, Standard deviation 10.511808397875392 %",16.1%
same,inhibition,"Thailand/16681/1984, Concentration 198.0 uM, Number of replicates 2.0, Standard deviation 5.918696266313343 %",7%
N#Cc1cccc(-c2nc3c(C(=O)NCc4ccccn4)cc(Cl)cc3[nH]2)c1,inhibition,"Thailand/16681/1984, Concentration 99.5 uM, Number of replicates 2.0, Standard deviation 0.024300186977441064 %",-1.93%
same,inhibition,"Thailand/16681/1984, Concentration 295.6 uM, Number of replicates 2.0, Standard deviation 0.2349015826654049 %",5.47%
N#Cc1cccc(-c2nc3c(C(=O)Nc4ccc5c(c4)CNC5)cc(Cl)cc3[nH]2)c1,inhibition,"Thailand/16681/1984, Concentration 99.5 uM, Number of replicates 2.0, Standard deviation 0.0717454001083366 %",96.4%
same,inhibition,"Thailand/16681/1984, Concentration 295.6 uM, Number of replicates 2.0, Standard deviation 0.16315483385791593 %",93.6%
O=C(Nc1ccc2c(c1)CNC2)c1cc(Cl)cc(C(F)(F)F)n1,inhibition,"Thailand/16681/1984, Concentration 99.5 uM, Number of replicates 2.0, Standard deviation 0.07984298981903766 %",98%
same,inhibition,"Thailand/16681/1984, Concentration 295.6 uM, Number of replicates 2.0, Standard deviation 0.03008678069059277 %",99.8%
CCCOc1ccc(NC(=O)C2CCN(c3ccc(C=O)cc3)CC2)cc1,inhibition,[1],0.636%
O=Cc1ccc(N2CCC(C(=O)N3CCN(C(c4ccc(F)cc4)c4ccc(F)cc4)CC3)CC2)cc1,inhibition,[1],1.35%
COc1cccc(Cn2ncc(C3CCNCC3)c2C)n1,inhibition,"Thailand/16681/1984, Concentration 49.5 uM, Number of replicates 2.0, Standard deviation 0.6865140838852157 %",-2.28%
same,inhibition,"Thailand/16681/1984, Concentration 99.01 uM, Number of replicates 2.0, Standard deviation 1.8857815426916016 %",-0.708%
same,inhibition,"Thailand/16681/1984, Concentration 198.0 uM, Number of replicates 2.0, Standard deviation 1.685903611817113 %",-0.083%
O=Cc1ccc(N2CCC(C(=O)NCCCn3nccc3C3CC3)CC2)cc1,inhibition,[1],15.6%
O=Cc1ccc(N2CCC(C(=O)Nc3cc(C(F)(F)F)ccn3)CC2)cc1,inhibition,[1],10.8%
CNc1ccccc1C(=O)Nc1ccccc1Cc1cccc2c(CO)cc(C)nc12,inhibition,"Thailand/16681/1984, Concentration 49.95 uM, Number of replicates 2.0, Standard deviation 0.9187611737377075 %",-6.32%
same,inhibition,"Thailand/16681/1984, Concentration 99.9 uM, Number of replicates 2.0, Standard deviation 0.9402243720481833 %",-7.75%
Cc1cc(CO)c2cccc(NC(=O)c3nc(C4CCNCC4)oc3C)c2n1,inhibition,"Thailand/16681/1984, Concentration 49.95 uM, Number of replicates 2.0, Standard deviation 36.17788639576005 %",67.7%
same,inhibition,"Thailand/16681/1984, Concentration 99.9 uM, Number of replicates 2.0, Standard deviation 0.36888000776056334 %",98.7%
Cc1cc(CO)c2cccc(C[C@H](NC(=O)c3nc(C4CCNCC4)oc3C)C(=O)O)c2n1,inhibition,"Thailand/16681/1984, Concentration 49.95 uM, Number of replicates 2.0, Standard deviation 0.8080216779744858 %",2.79%
same,inhibition,"Thailand/16681/1984, Concentration 99.9 uM, Number of replicates 2.0, Standard deviation 0.4573836691864076 %",10%
Cc1cc(CO)c2cccc(NC(=O)c3nc(-c4ccccc4)oc3C(F)(F)F)c2n1,inhibition,"Thailand/16681/1984, Concentration 49.95 uM, Number of replicates 2.0, Standard deviation 3.021297847027803 %",28.1%
same,inhibition,"Thailand/16681/1984, Concentration 99.9 uM, Number of replicates 2.0, Standard deviation 2.6625533133971393 %",43.6%
Cc1cc(CO)c2cccc(Cc3ccccc3NC(=O)c3nc(C4CCNCC4)oc3C)c2n1,inhibition,"Thailand/16681/1984, Concentration 49.95 uM, Number of replicates 2.0, Standard deviation 1.1742415452444355 %",3.36%
same,inhibition,"Thailand/16681/1984, Concentration 99.9 uM, Number of replicates 2.0, Standard deviation 2.967451033370285 %",69.9%
Cc1cc(CO)c2cccc(Cc3cccc(NC(=O)c4nc(C5CCNCC5)oc4C)c3)c2n1,inhibition,"Thailand/16681/1984, Concentration 49.95 uM, Number of replicates 2.0, Standard deviation 2.427412589513284 %",-2.68%
same,inhibition,"Thailand/16681/1984, Concentration 99.9 uM, Number of replicates 2.0, Standard deviation 2.040383474434353 %",-3.1%
Cc1nccc(Cn2cc(C3CCNCC3)c(C)n2)n1,inhibition,"Thailand/16681/1984, Concentration 49.5 uM, Number of replicates 2.0, Standard deviation 0.12424043789356491 %",-1.07%
same,inhibition,"Thailand/16681/1984, Concentration 99.01 uM, Number of replicates 2.0, Standard deviation 0.32682664095966646 %",-0.665%
same,inhibition,"Thailand/16681/1984, Concentration 198.0 uM, Number of replicates 2.0, Standard deviation 1.945197851645592 %",1.76%
CN(Cc1nc2ccccc2n1C)C(=O)C1CCN(c2ccc(C=O)cc2)CC1,inhibition,[1],14.9%
Cc1cc(NS(=O)(=O)c2ccc(Oc3ccccc3Cl)cc2)c(C(=O)NCC(F)(F)F)cc1F,inhibition,"Thailand/16681/1984, Concentration 49.5 uM, Number of replicates 2.0, Standard deviation 0.004288863304468577 %",80.7%
same,inhibition,"Thailand/16681/1984, Concentration 99.01 uM, Number of replicates 2.0, Standard deviation 0.05387243894141284 %",85%
same,inhibition,"Thailand/16681/1984, Concentration 198.0 uM, Number of replicates 2.0, Standard deviation 0.06674981844803736 %",82.2%
CNC(=O)c1cc(Cl)c(F)cc1NS(=O)(=O)c1ccc(Oc2ccccc2Cl)cc1,inhibition,"Thailand/16681/1984, Concentration 49.5 uM, Number of replicates 2.0, Standard deviation 0.030615470758313425 %",98.6%
same,inhibition,"Thailand/16681/1984, Concentration 99.01 uM, Number of replicates 2.0, Standard deviation 0.03013533386007732 %",99.7%
same,inhibition,"Thailand/16681/1984, Concentration 198.0 uM, Number of replicates 2.0, Standard deviation 0.00477978979592347 %",98.7%
CNC(=O)c1cc(Cl)cc(OC)c1NS(=O)(=O)c1ccc(Oc2ccccc2Cl)cc1,inhibition,"Thailand/16681/1984, Concentration 49.5 uM, Number of replicates 2.0, Standard deviation 0.8103097460864452 %",1.45%
same,inhibition,"Thailand/16681/1984, Concentration 99.01 uM, Number of replicates 2.0, Standard deviation 1.6946405270728757 %",1.53%
same,inhibition,"Thailand/16681/1984, Concentration 198.0 uM, Number of replicates 2.0, Standard deviation 1.1024722794831296 %",-0.559%
CNC(=O)c1ccncc1NS(=O)(=O)c1ccc(Oc2ccccc2Cl)cc1,inhibition,"Thailand/16681/1984, Concentration 49.5 uM, Number of replicates 2.0, Standard deviation 3.023334340601001 %",-2.48%
same,inhibition,"Thailand/16681/1984, Concentration 99.01 uM, Number of replicates 2.0, Standard deviation 3.20078374174672 %",-0.672%
same,inhibition,"Thailand/16681/1984, Concentration 198.0 uM, Number of replicates 2.0, Standard deviation 2.339843576600017 %",2.95%
